Test results taken from PubChem BioAssay AID1159580 (chemical genetic matrix, 2015).
Values joined by “and” are separate entries in the source; they are usually repeats but may differ in a detail not shown here. Equal values may be shown once. The whole screen tested about 5,500 compounds, of which about 2,000 (36%) were called active. Not shown: some 18% with an inconclusive outcome. Cut-off read from the data, not from the text of the source: active = normalized growth mostly below about 0.91 (no sharp cut-off); inconclusive = no clear call, values can overlap the other calls; inactive = mostly above about 0.92. The list shows a part of the results.

Assay: chemical genetic growth profiling, strain panel (AID 1159580);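 note: tested at 20 µM; growth read once vehicle control cultures reached saturation at 30 °C; 1 = growth at the plate median or of vehicle wells; lower values mean less growth of the strain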
Details: S. cerevisiae deletion strains, growth OD

Measured: normalized growth

COc1cc2c(cc1OC)C1(O)C(=O)c3ccc(O)c(C(=O)O)c3OC1CO2 (configuration not stated)
inactive: locus YAL021C, strain ccr4, active compounds read low 1 | locus YAL026C, strain drs2, active compounds read low 0.988 | locus YAL030W, strain snc1, active compounds read low 1 | locus YBL061C, strain skt5, active compounds read low 0.995 | locus YBR009C, strain hhf1, active compounds read low 0.998 | locus YBR021W, strain FUR4, active compounds read low 1.06 | locus YBR023C, strain chs3, active compounds read low 1.01 | locus YBR171W, strain sec66, active compounds read low 0.996 | locus YBR229C, strain ROT2, active compounds read low 1.01 | locus YBR231C, strain swc5, active compounds read low 1.01 | locus YBR279W, strain paf1, active compounds read low 0.985 | locus YCL011C, strain gbp2, active compounds read low 0.991 | locus YCL016C, strain dcc1, active compounds read low 0.98 | locus YCL029C, strain bik1, active compounds read low 0.985 | locus YCL069W, strain vba3, active compounds read low 1 | locus YCR088W, strain abp1, active compounds read low 0.996 | locus YDL005C, strain med2, active compounds read low 1.01 | locus YDL035C, strain GPR1, active compounds read low 1.05 | locus YDL040C, strain nat1, active compounds read low 0.998 | locus YDL074C, strain BRE1, active compounds read low 1.05 | locus YDL101C, strain DUN1, active compounds read low 0.991 | locus YDL185W, strain tfp1, active compounds read low 0.954 | locus YDL192W, strain arf1, active compounds read low 1.02 | locus YDR001C, strain nth1, active compounds read low 0.987 | locus YDR069C, strain doa4, active compounds read low 0.991 | locus YDR101C, strain arx1, active compounds read low 1.05 | locus YDR137W, strain rgp1, active compounds read low 0.973 | locus YDR159W, strain sac3, active compounds read low 1 | locus YDR162C, strain NBP2, active compounds read low 0.993 | locus YDR195W, strain ref2 0.955 | locus YDR297W, strain sur2, active compounds read low 1 | locus YDR318W, strain mcm21, active compounds read low 0.986 | locus YDR334W, strain swr1, active compounds read low 0.978 | locus YDR335W, strain msn5, active compounds read low 1.01 | locus YDR388W, active compounds read low 0.977 | locus YDR392W, strain spt3, active compounds read low 0.974 | locus YDR502C, strain sam2, active compounds read low 0.983 | locus YEL003W, strain gim4, active compounds read low 0.998 | locus YEL037C, strain rad23, active compounds read low 0.987 | locus YEL061C, strain CIN8 (second series), active compounds read low 0.989 | locus YEL061C, strain CIN8, active compounds read low 0.998 | locus YER015W, strain faa2, active compounds read low 0.989 | locus YER016W, strain bim1, active compounds read low 0.991 | locus YER110C, active compounds read low 0.979 | locus YER111C, strain swi4, active compounds read low 0.98 | locus YER155C, strain BEM2 (second series), active compounds read low 0.994 | locus YER155C, strain BEM2, active compounds read low 0.99 | locus YER167W, strain BCK2, active compounds read low 1.04 | locus YFR010W, strain ubp6, active compounds read low 1 | locus YGL078C, strain dbp3, active compounds read low 0.981 | locus YGL086W, strain mad1, active compounds read low 1.02 | locus YGL167C, strain pmr1, active compounds read low 0.998 | locus YGL173C, strain kem1, active compounds read low 0.994 | locus YGL227W, strain vid30, active compounds read low 0.991 | locus YGL240W, strain doc1, active compounds read low 1.01 | locus YGL248W, strain PDE1, active compounds read low 1.02 | locus YGL253W, strain hxk2, active compounds read low 0.999 | locus YGR078C, strain PAC10, active compounds read low 0.991 | locus YGR135W, strain pre9, active compounds read low 0.98 | locus YGR252W, strain gcn5, active compounds read low 1.09 | locus YHR013C, strain ard1, active compounds read low 0.972 | locus YHR027C, strain rpn1, active compounds read low 0.991 | locus YHR030C, strain SLT2, active compounds read low 0.99 | locus YHR079C, strain IRE1 (second series), active compounds read low 0.99 | locus YHR079C, strain IRE1, active compounds read low 0.983 | locus YHR094C, strain hxt1, active compounds read low 0.982 | locus YHR129C, strain ARP1, active compounds read low 1 | locus YHR142W, strain chs7, active compounds read low 0.98 | locus YHR200W, strain rpn10, active compounds read low 0.995 | locus YIL066C, strain RNR3, active compounds read low 1.02 | locus YIL073C, strain SPO22, active compounds read low 0.932 | locus YIL125W, strain kgd1, active compounds read low 0.985 | locus YIR030C, strain dcg1, active compounds read low 0.997 | locus YJL092W, strain hpr5, active compounds read low 1.02 | locus YJL095W, strain BCK1 (second series), active compounds read low 0.989 | locus YJL095W, strain BCK1, active compounds read low 0.99 and 0.98 | locus YJL115W, strain asf1, active compounds read low 0.986 | locus YJL129C, strain trk1, active compounds read low 0.972 | locus YJL134W, strain LCB3, active compounds read low 0.986 | locus YJL154C, strain vps35, active compounds read low 0.995 | locus YJL164C, strain tpk1, active compounds read low 0.998 | locus YJL166W, strain qcr8, active compounds read low 0.997 | locus YJL168C, strain set2, active compounds read low 0.989 | locus YJL187C, strain SWE1 (second series), active compounds read low 0.989 | locus YJL187C, strain SWE1, active compounds read low 0.999 | locus YJR043C, strain POL32, active compounds read low 1.08 | locus YJR066W, strain TOR1, active compounds read low 0.9
